Bioassay records as filed in PubChem BioAssay.
BoNT A protease: BoNT A light chain protease inhibition; multiplex microsphere protease substrate cleavage, flow cytometry; inhibition, % at 10 µM; actives 0.17% (n = 360,000); note: plate controls were buffer without enzyme for full effect and enzyme alone for no effect
Bead autofluor: flagged as autofluorescent in microsphere protease counterscreen. actives 3.1% (n = 360,000). AID 624483. fluorescence intensity (concentration not given with the values). compound autofluorescence counterscreen, microsphere flow cytometry; stronger effect = higher value; in the data active = fluorescence intensity above about 16000; inconclusive = no clear call, values can overlap the other calls
Anthrax LF inh2: anthrax lethal factor protease inhibition; P15917; multiplex microsphere protease cleavage assay, LF; inhibition, % at 10 µM; actives 0.12% (n = 360,000); AID 588501; note: plate controls were buffer without enzyme for full effect and enzyme alone for no effect
FBA Mtb inh: inhibits M. tuberculosis FBA enzyme; P9WQA3; purified M. tuberculosis FBA, fluorescence read-out; actives 2.3% (n = 360,000); inhibition, % at 1 µM; in the data active = inhibition above about 27%;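 note: 0% = vehicle and 100% = reference inhibitor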
Target sequence (P9WQA3 whole entry, looked up): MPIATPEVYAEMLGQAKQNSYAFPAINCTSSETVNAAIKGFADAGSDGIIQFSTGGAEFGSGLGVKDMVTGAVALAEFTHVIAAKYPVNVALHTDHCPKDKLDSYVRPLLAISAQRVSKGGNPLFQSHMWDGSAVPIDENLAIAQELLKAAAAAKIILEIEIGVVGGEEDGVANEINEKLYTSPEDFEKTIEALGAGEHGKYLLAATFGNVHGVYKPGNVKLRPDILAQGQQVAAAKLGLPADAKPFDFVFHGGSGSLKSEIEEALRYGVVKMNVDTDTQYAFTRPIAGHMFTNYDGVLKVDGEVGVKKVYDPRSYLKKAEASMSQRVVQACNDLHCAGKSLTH
BoNT F protease: BoNT F light chain protease inhibition; Multiplex microsphere protease cleavage assay, flow cytometry; inhibition, % at 10 µM; actives 0.22% (n = 360,000); in the data active = inhibition above about 35%, passing the limit was not always enough; inconclusive = no clear call, values can overlap the other calls; note: plate controls were buffer without enzyme for full effect and enzyme alone for no effect
GDH-TPI counter: inhibits GDH-TPI coupling enzymes, artifact for Mtb FBA screen. GDH-TPI coupled enzyme counterscreen, NADH absorbance. inhibition, % at 4.8 µM. actives 1.2% (n = 360,000); in the data active = inhibition above about 30%;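 note: 0% = DMSO wells and 100% = wells lacking the enzyme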
Numbers without * were called inactive; ? = inconclusive; . = no result shown. Most compounds without a hit are left out; they make up all but 6.6% or so of the library. Cut-off read from the data, not from the text of the source, unless noted: active = inhibition above about 30%; inconclusive = no clear call, values can overlap the other calls; inactive = below that.

SMILES	BoNT A protease	Bead autofluor	Anthrax LF inh2	FBA Mtb inh	BoNT F protease	GDH-TPI counter
Cn1c(SCC(=O)N2CCN(c3ccccc3)CC2)nnc1-c1cc2ccccc2o1	-2.6	16756*	-9.8	2.0	-1.9	5.6
CCn1cc(C(=O)O)c(=O)c2cc(F)c(N/N=C/c3ccccc3[N+](=O)[O-])cc21	0.3	7283	-1.9	2.2	2.5	16.1
COC(=O)C1=CN(CC2CCCO2)C=C(C(=O)OC)C1c1ccccc1C(F)(F)F (stereo not drawn)	-0.5	4252	2.2	158.3*	7.1	6.2
N#C/C(=N\Nc1ccccc1Cl)C(=O)c1ccccc1	-1.0	6576	-5.7	-5.5	1.6	18.3
COc1ccc(CCNc2ncnc3cc(OC)c(OC)cc23)cc1OC	-0.5	4113	0.1	0.4	-4.1	-2.5
Cc1noc(C)c1CSCC(=O)Nc1nc2ccc(F)cc2s1	1.7	4106	0.2	0.0	4.1	8.0
O=C(NC1CCCCC1)C1CCN(C(=O)NCc2ccccc2)CC1	0.9	16321*	-2.5	-1.2	1.8	7.3
COc1ccc(C(=O)NCc2c(C)oc(C)c2C(=O)O)cc1	1.4	3063	-4.4	-0.4	36.4*	3.4
O=C(c1ccco1)N1CCN(CC2CC3C=CC2C3)CC1 (stereo not drawn)	0.8	20016*	-0.5	-0.3	1.9	1.2
CCN(CC)S(=O)(=O)c1ccc2[nH]c(=O)cc(C(=O)Nc3ccc(C)c(S(=O)(=O)N(CC)CC)c3)c2c1	-0.3	2864	-1.7	0.8	-7.4	4.8
Cc1cc(Br)ccc1NC(=O)CNC(=O)CN(C)C1CCS(=O)(=O)C1 (stereo not drawn)	2.6	6096	7.0	-1.7	15.8	1.4
CCOC(=O)C1CCN(C(=O)c2sc3ncnc(N4CCC(C)CC4)c3c2C)CC1	?	16307*	-2.2	2.7	1.9	12.4
O=C1C2CCCN2C(c2ccco2)N1c1ccc(F)cc1 (stereo not drawn)	0.3	4881	4.9	0.4	-1.8	0.0
CN(CCc1ccccn1)Cc1ccc(Cl)cc1	-0.5	20900*	-0.3	-0.1	-2.7	-3.1
CCCC(C)NC1=NCCCCC1 (stereo not drawn)	0.2	7967	-2.6	-0.4	0.2	-6.9
Cc1ccccc1C(O)c1ccncc1 (stereo not drawn)	2.6	19164*	-0.8	-2.0	3.7	-5.6
O=C(COC(=O)c1ccc(O)cc1)Nc1cc(C(F)(F)F)ccc1N1CCOCC1	1.2	3835	1.9	3.4	2.4	-2.9
CCOC(=O)CC(=O)CSc1nc2c(sc(=S)n2-c2ccccc2)c(=O)[nH]1	?	21967*	0.1	-2.3	2.7	29.9
COc1ccc(Nc2c(C3CC3)nc3nc(C)cc(C)n23)cc1	2.2	3821	-8.0	.	2.4	.
CCOC(=O)CSc1nc2c(sc(=S)n2-c2ccc(CC)cc2)c(=O)[nH]1	-2.2	3594	2.9	2.6	-11.9	33.0*
COc1cccc(CCNC(=O)C2CCC(=O)N(Cc3cccc(OC)c3)C2)c1 (stereo not drawn)	0.2	5225	-2.3	2.0	-1.1	0.3
CCC1(c2ccc(F)cc2)NC(=O)N(CC(=O)Nc2ccc(C)c(S(=O)(=O)N3CCOCC3)c2)C1=O (stereo not drawn)	-0.3	3388	-7.3	0.1	-1.6	-1.2
CC(C)(O)C#Cc1ccc(CN2CCCC(CO)(Cc3cccc(Cl)c3)C2)cc1 (stereo not drawn)	0.7	5292	3.7	4.1	7.7	1.3
COc1ccc(OC)c(NC(=O)CSc2nc3ccccc3c(=O)n2CCNC(C)=O)c1	-2.9	20543*	1.3	-3.6	-4.0	-11.5
CC(C)C[C@H]1CN(CCCC[C@H]2CNC(=O)C(=O)N2CCc2ccccc2)C(=O)C(=O)N1CCC1CCCCC1	-0.5	5723	4.7	.	-2.8	.
SMILES	BoNT A protease	Bead autofluor	Anthrax LF inh2	FBA Mtb inh	BoNT F protease	GDH-TPI counter
CCCCCNC(=O)c1ccccc1SC	-2.0	16772*	-2.0	0.8	-3.8	5.6
CCC1Oc2ccc(C)cc2N(CC(=O)NCCC2=CCCCC2)C1=O (stereo not drawn)	?	18757*	1.0	-1.2	6.8	1.3
CCCCn1c(SCC(=O)N2CCCCC2)nc2cc(S(N)(=O)=O)ccc21	-0.4	19717*	-0.9	-1.0	-1.3	-9.6
COc1ccc(NC(=O)/C(C#N)=C/c2ccc(OCCN3CCOCC3)c(OC)c2)c(OC)c1	-0.1	4327	-6.1	2.7	0.7	1.3
Cc1cccc(/C=N/NC(=O)c2cc(C3CC3)nc3ccccc23)n1	0.1	4339	-0.4	6.2	-3.8	15.7
Oc1nc(Nc2ccccc2)sc1/C=C1\C=Nc2ccccc21	-1.0	4606	3.6	-3.9	-5.5	9.1
